Source: PubChem BioAssay
Compounds with a hit are over-represented: about 4% of the library has one in this group of screens.
HIF-2a block: HIF-2a inhibition; 786-0 RCC cells HIF-2a reporter, luciferase luminescence, overnight; inhibition, % at 18.8 µM; hit rate 0.72% among 360,000;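 active means inhibition of the luminescence signal of 40% or more relative to plate controls, in a single-dose primary screen at 18.75 µM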
KKLEB tox: counter-screen for CF NF-kB inhibitors: cytotoxicity | activity change (cytotoxicity), % at 5 µM | AID 602141 | hit rate 0.36% among 360,000 | KKLEB CF airway cells viability, ATPlite luminescence, overnight; stronger effect = lower value; cells stimulated with P. aeruginosa culture filtrate;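 active means corrected activity change at or below -50% at 5 µM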
TWEAK-Fn14 inh: blocks TWEAK-Fn14 interaction in a reporter cell assay | TWEAK-stimulated Fn14 reporter cells, luciferase luminescence, 8 h | inhibition, % at 10 µM | hit rate 2% among 360,000; in the data active means inhibition above about 50%
CF NFkB inh: inhibitors of cystic fibrosis induced NF-kB. KKLEB NF-kB-GFP reporter, PAF-induced, GFP fluorescence overnight. inhibition, % at 5 µM. hit rate 0.86% among 360,000. AID 588850;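 active means at least 50% inhibition at 5 µM, scaled per plate between neutral and stimulator controls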;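 further: PAF is a Pseudomonas aeruginosa culture filtrate used as stimulus; plate controls were PAF-stimulated DMSO wells for no effect and unstimulated DMSO wells for full effect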
Peg3 prom inh: Peg3 promoter activity inhibition; HeLa PEG-Prom luciferase reporter, luminescence, overnight; inhibition, % at 20 µM; AID 588405; hit rate 1.7% among 360,000;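 active means inhibition of at least 50% at 20 µM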
TROY NFkB inh: blocks TROY-dependent signaling in reporter cells; inhibition, % at 10 µM; AID 1347056; hit rate 0.98% among 360,000; Q293 LMP1-TROYcd NF-kB luciferase reporter, 4 h;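 active means compounds whose plate-normalised and pattern-corrected inhibition of the luciferase reporter signal at the single screening dose is 50% or more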
Starred values were filed as active, the others as inactive; x = not tested or not shown.

SMILES	HIF-2a block	KKLEB tox	TWEAK-Fn14 inh	CF NFkB inh	Peg3 prom inh	TROY NFkB inh
COc1ccccc1C(=O)NNC(=S)NC(=O)c1sc2ccccc2c1Cl	-34	-56*	-16	48	14	-34
CCN=c1scc(C)n1/N=C/c1cc(Br)c(O)c(OC)c1	-37	11	-26	-16	-22	58*
Cc1cc(-c2ccc(N3CCOCC3)cc2)nc2ccccc12	-210	-28	-29	-15	-149	-41
CCCSc1nc(C)c(-c2csc(C(C#N)=C3CCCC3)n2)cc1C#N	6	0	64*	-13	3	-10
COC(=O)c1c(NC(=S)NN2CCN(C)CC2)sc2c1CCC(C)C2 (configuration not stated)	-10	-45	-28	26	107*	-8
O=Nc1c(O)n(Cc2cccc(C(F)(F)F)c2)c2ccccc12	28	-16	18	51*	38	20
NC(=O)c1cnc(Cc2c[nH]c3ccccc23)c(I)c1	19	0	7	7	12	-3
CC(C)Oc1ccc(C(=O)Nc2nnc(SCC(=O)N3CCOCC3)s2)cc1	48*	-74*	50*	12	38	-8
C#CCn1cc(CNC[C@H]2O[C@@H](n3cnc4c(=O)[nH]c(N)nc43)[C@H](O)[C@@H]2O)c2ccccc21	18	2	-15	1	-7	3
O=C(c1ccccc1F)N1CCN(c2ccc([N+](=O)[O-])c(NCc3cccnc3)c2)CC1	20	-2	72*	9	20	15
Cc1nc(CC(=O)NNS(=O)(=O)c2cccc(Cl)c2Cl)cs1	1	-20	5	10	6	-11
C=CCNc1nc(-c2cc3ccccc3o2)cs1	-159	3	-17	-6	-170	-36
CCN(CC)C(=O)c1cccc(-c2csc(C(C)(O)c3cccc(OC)c3)n2)c1 (configuration not stated)	10	-2	65*	13	34	40
COc1ccccc1CNc1nc(NCc2cccc(OC)c2OC)c2sccc2n1	19	-12	76*	13	54*	75*
N#C/C(=C\C=C\c1ccccc1[N+](=O)[O-])c1nc(-c2ccc3c(c2)OCO3)cs1	-7	-54*	6	-7	18	4
O=C(Nc1cccc([N+](=O)[O-])c1)c1cc2ccccc2cc1O	-271	-52*	83*	60*	-257	12
COC(=O)[C@@]1(Cc2ccc(F)cc2)[C@H]2c3cc(C(=O)N4CCCC4)n(CCCNc4ncc(C(F)(F)F)cc4Cl)c3C[C@H]2CN1C(=O)c1ccccc1	-19	-5	19	36	20	8
CCc1ccccc1NS(=O)(=O)c1cc2c3c(c1)CCN3C(=O)CC2	9	-7	0	9	1	3
CC1(C)CC(=O)C=C(c2ccc(-c3cccc(C(N)=O)c3)cc2)C1=O	-40	0	-7	6	-374	-28
CCCCCC(=O)NN=C1CCN(Cc2ccccc2)CC1	7	-11	94*	6	10	-3
Nc1cc2c(cc1Cl)-c1ccc(Cl)cc1C2=O	-139	-12	-6	-59	-116	-61
COc1cc(S(=O)(=O)N2CCCCC2)c(OC)cc1Br	12	-8	1	8	17	0
O=C1c2ccccc2C(=O)N1CCCCN(C(=O)c1ccco1)c1ccc(Cl)cc1	17	-4	-20	-2	20	4
CCc1nc2c(OCc3ccc(F)cc3)cccn2c1N(C)C(=O)COc1ccccc1	-10	1	-18	-30	12	-2
CN(C[C@H](Cc1ccccc1)N(C[C@@H](CC1CCCCC1)N(CCc1ccccc1)N=O)N=O)N=O	2	-24	16	39	16	13
SMILES	HIF-2a block	KKLEB tox	TWEAK-Fn14 inh	CF NFkB inh	Peg3 prom inh	TROY NFkB inh
Cc1nn(CC(=O)N2CCN(S(=O)(=O)c3ccccc3)CC2)c(C)c1[N+](=O)[O-]	19	5	11	18	11	4
COc1ccc(C[C@@H]2CN3C(=NC[C@@H]3Cc3ccc(O)cc3)N2C[C@H](C)NC(=O)CCC2CCCCC2)cc1	-15	-19	-7	0	68*	1
COc1cc(-c2cc(NC=O)c3ncc(-c4ccc(C(C)=O)cc4)n3c2)cc(OC)c1OC	27	-18	-3	16	57*	-7
O=C(c1ccc(O)c(Cl)c1)N1CCN(S(=O)(=O)c2ccccc2)CC1	7	11	-8	-1	21	10
Cc1cc(NC2CCCC2)n2nc(C)c(-c3ccccc3)c2n1	-164	-7	-31	2	-127	-31
C/C(=C(/NC(=O)c1ccccc1)C(=O)O)c1ccco1	15	6	87*	-7	1	6
COc1ccc(C(=O)/C=C/Nc2ccccn2)c(OC)c1	-242	-1	-4	8	-255	-76
O=C(CCCN1C(=O)/C(=C\c2cccc(Br)c2)SC1=S)Nc1cccnc1	61*	-13	37	32	96*	11
COc1cccc(N=c2oc3ccc(OC)cc3cc2-c2nc3ccccc3[nH]2)c1	-206	-29	62*	-30	-159	48
C[C@]12c3[nH]c4ccccc4c3CCN1C(=O)C(CC(=O)NCCc1ccccn1)C[C@@H]2C(=O)N1CCOCC1 (some centres not stated)	3	-2	-7	-5	-10	-6
CC(=Cc1ccccc1)C=C1SC(=S)N(CCCC(=O)Nc2ccc(C(=O)O)cc2)C1=O	-23	22	64*	16	-122	29
NC(=O)COc1ccccc1C1=NO[C@@](CC(=O)O)(C(=O)Nc2ccc3c(c2)OCCO3)C1	9	-3	-1	-6	-4	7
Cc1ccc(C(=O)Nc2ccc(N3CCN(C)CC3)cc2)cc1	-195	6	-4	-13	-231	-20
Cc1sc2ncnc(N3CCC(C(=O)N(C)CC(=O)Nc4ccc(Cl)c(C(F)(F)F)c4)CC3)c2c1C	9	-26	51*	49	64*	58*
Cc1ccc2c(c1)sc(=NC(=O)c1cccs1)n2C	-6	-66*	89*	-34	-25	59*
COc1cccc(C(O)c2nccn2Cc2ccccc2)c1OC (configuration not stated)	19	0	3	-6	12	-1
Nc1ccc(S(=O)(=O)c2cc(O)c3ccccc3c2O)cc1	-50	-12	79*	27	26	74*
Cc1ccccc1NS(=O)(=O)c1csc(C(N)=O)c1	4	4	19	-4	9	-1
Cc1c(/C(O)=C2/C(=O)C(=O)N(Cc3cccnc3)C2c2cccs2)cnn1-c1ccccc1 (configuration not stated)	-18	-6	83*	-2	-251	85*
CC(O)(c1ccc(F)c(F)c1)c1nc(-c2cccc(C(F)(F)F)c2)cs1 (configuration not stated)	5	-17	13	-1	10	10
Fc1cccc2sc(Nc3nc4cc5c(cc4s3)OCO5)nc12	-193	-2	-25	-16	-327	-70
